Source: PubChem BioAssay AID1159580 (chemical genetic matrix, 2015)
In all, about 5,500 compounds went through this assay and about 2,000 (36%) were called active. Another 18% or so got no clear call; they are omitted. Cut-off read from the data, not from the text of the source: active = normalized growth mostly below about 0.91 (no sharp cut-off); inconclusive = no clear call, values can overlap the other calls; inactive = mostly above about 0.92. The list shows a part of the results.

Assay: chemical genetic growth profiling, strain panel (AID 1159580);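 note: tested at 20 µM; growth read once vehicle control cultures reached saturation at 30 °C; 1 = growth at the plate median or of vehicle wells; lower values mean less growth of the strain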
Details: S. cerevisiae deletion strains, growth OD

Measured: normalized growth

CC(C)c1cccc(O)c(=O)c1
active: locus YAL021C, strain ccr4, stronger effect = lower value 0.0678 | locus YAL026C, strain drs2, stronger effect = lower value 0.0622 | locus YAL030W, strain snc1, stronger effect = lower value 0.0616 | locus YBL061C, strain skt5, stronger effect = lower value 0.0689 | locus YBR009C, strain hhf1, stronger effect = lower value 0.0635 | locus YBR023C, strain chs3, stronger effect = lower value 0.0691 | locus YBR171W, strain sec66, stronger effect = lower value 0.0935 | locus YBR231C, strain swc5, stronger effect = lower value 0.0694 | locus YBR279W, strain paf1, stronger effect = lower value 0.0689 | locus YCL011C, strain gbp2, stronger effect = lower value 0.0593 | locus YCL016C, strain dcc1, stronger effect = lower value 0.0739 | locus YCL069W, strain vba3, stronger effect = lower value 0.0926 | locus YCR088W, strain abp1, stronger effect = lower value 0.0649 | locus YDL005C, strain med2, stronger effect = lower value 0.0881 | locus YDL040C, strain nat1, stronger effect = lower value 0.0703 | locus YDR001C, strain nth1, stronger effect = lower value 0.0642 | locus YDR069C, strain doa4, stronger effect = lower value 0.0633 | locus YDR137W, strain rgp1, stronger effect = lower value 0.0985 | locus YDR159W, strain sac3, stronger effect = lower value 0.0917 | locus YDR195W, strain ref2 0.166 | locus YDR297W, strain sur2, stronger effect = lower value 0.0622 | locus YDR334W, strain swr1, stronger effect = lower value 0.0664 | locus YDR335W, strain msn5, stronger effect = lower value 0.0638 | locus YDR392W, strain spt3, stronger effect = lower value 0.0887 | locus YEL003W, strain gim4, stronger effect = lower value 0.0581 | locus YEL037C, strain rad23, stronger effect = lower value 0.0615 | locus YEL061C, strain CIN8 (second series), stronger effect = lower value 0.0653 | locus YER015W, strain faa2, stronger effect = lower value 0.0615 | locus YER016W, strain bim1, stronger effect = lower value 0.067 | locus YER111C, strain swi4, stronger effect = lower value 0.0815 | locus YER155C, strain BEM2 (second series), stronger effect = lower value 0.0927 | locus YFR010W, strain ubp6, stronger effect = lower value 0.072 | locus YGL167C, strain pmr1, stronger effect = lower value 0.091 | locus YGL173C, strain kem1, stronger effect = lower value 0.0718 | locus YGL227W, strain vid30, stronger effect = lower value 0.0687 | locus YGL240W, strain doc1, stronger effect = lower value 0.0871 | locus YGL253W, strain hxk2, stronger effect = lower value 0.0611 | locus YHR013C, strain ard1, stronger effect = lower value 0.113 | locus YHR027C, strain rpn1, stronger effect = lower value 0.0609 | locus YHR030C, strain SLT2, stronger effect = lower value 0.126 | locus YHR079C, strain IRE1, stronger effect = lower value 0.146 | locus YHR142W, strain chs7, stronger effect = lower value 0.0743 | locus YJL092W, strain hpr5, stronger effect = lower value 0.0677 | locus YJL095W, strain BCK1 (second series), stronger effect = lower value 0.0581 | locus YJL095W, strain BCK1, stronger effect = lower value 0.145 | locus YJL115W, strain asf1, stronger effect = lower value 0.0902 | locus YJL129C, strain trk1, stronger effect = lower value 0.0856 | locus YJL154C, strain vps35, stronger effect = lower value 0.0621 | locus YJL164C, strain tpk1, stronger effect = lower value 0.0686 | locus YJL166W, strain qcr8, stronger effect = lower value 0.0625 | locus YJR066W, strain TOR1, stronger effect = lower value 0.0572 | locus YKL160W, strain elf1, stronger effect = lower value 0.0788 | locus YKR026C, strain gcn3, stronger effect = lower value 0.0743 | locus YKR091W, strain srl3, stronger effect = lower value 0.0697 | locus YLL001W, strain dnm1, stronger effect = lower value 0.0706 | locus YLL026W, stronger effect = lower value 0.0634 | locus YLL041C, strain sdh2, stronger effect = lower value 0.0616 | locus YLR027C, strain aat2, stronger effect = lower value 0.0581 | locus YLR113W, strain HOG1, stronger effect = lower value 0.217 | locus YLR221C, strain rsa3, stronger effect = lower value 0.059 | locus YLR258W, strain gsy2, stronger effect = lower value 0.0639 | locus YLR262C, strain YPT6 (second series), stronger effect = lower value 0.0819 | locus YLR320W, strain mms22, stronger effect = lower value 0.0828 | locus YLR342W, strain FKS1, stronger effect = lower value 0.0743 | locus YLR357W, strain rsc2, stronger effect = lower value 0.136 | locus YLR370C, strain arc18, stronger effect = lower value 0.0652 | locus YLR384C, strain iki3, stronger effect = lower value 0.0711 | locus YML120C, strain ndi1, stronger effect = lower value 0.0618 | locus YMR058W, strain fet3, stronger effect = lower value 0.0629 | locus YMR125W, strain sto1, stronger effect = lower value 0.0871 | locus YMR129W, stronger effect = lower value 0.0613 | locus YMR205C, strain PFK2, stronger effect = lower value 0.091 | locus YMR231W, strain pep5, stronger effect = lower value 0.0803 | locus YNL071W, strain lat1, stronger effect = lower value 0.0663 | locus YNL183C, strain NPR1, stronger effect = lower value 0.0186 | locus YNL209W, strain ssb2, stronger effect = lower value 0.0585 | locus YNL248C, strain rpa49, stronger effect = lower value 0.0753 | locus YNL322C, strain KRE1 (second series), stronger effect = lower value 0.068 | locus YNR049C, strain mso1, stronger effect = lower value 0.0605 | locus YOR001W, strain rrp6, stronger effect = lower value 0.0684 | locus YOR070C, strain gyp1, stronger effect = lower value 0.123 | locus YOR080W, strain dia2, stronger effect = lower value 0.0682 | locus YOR083W, strain WHI5, stronger effect = lower value 0.0692 | locus YOR106W, strain vam3, stronger effect = lower value 0.0676 | locus YOR231W, strain MKK1, stronger effect = lower value 0.134 | locus YOR265W, strain rbl2, stronger effect = lower value 0.0639 | locus YOR270C, strain vph1, stronger effect = lower value 0.101 | locus YOR290C, strain snf2, stronger effect = lower value 0.0651 | locus YPL051W, strain arl3, stronger effect = lower value 0.0708 | locus YPL078C, strain atp4, stronger effect = lower value 0.0754 | locus YPL106C, strain sse1, stronger effect = lower value 0.111 | locus YPL240C, strain hsp82, stronger effect = lower value 0.0667 | locus YPL256C, strain CLN2, stronger effect = lower value 0.121
